The values that follow come from PubChem BioAssay (NCATS).

Several values for one entry are separate records, joined by “and”; a condition that tells them apart may be missing. Equal values may be shown once. Activity calls are given as the source filed them. The call rests on the fitted dose curve; in most records, active means well fitted activation curve with a large enough effect; inconclusive means small, poorly fitted or top-dose-only effect; inactive means flat fitted curve, though single readings scatter.

Chain of Peroxisome proliferator-activated receptor alpha (Homo sapiens) (Q07869 whole entry, looked up): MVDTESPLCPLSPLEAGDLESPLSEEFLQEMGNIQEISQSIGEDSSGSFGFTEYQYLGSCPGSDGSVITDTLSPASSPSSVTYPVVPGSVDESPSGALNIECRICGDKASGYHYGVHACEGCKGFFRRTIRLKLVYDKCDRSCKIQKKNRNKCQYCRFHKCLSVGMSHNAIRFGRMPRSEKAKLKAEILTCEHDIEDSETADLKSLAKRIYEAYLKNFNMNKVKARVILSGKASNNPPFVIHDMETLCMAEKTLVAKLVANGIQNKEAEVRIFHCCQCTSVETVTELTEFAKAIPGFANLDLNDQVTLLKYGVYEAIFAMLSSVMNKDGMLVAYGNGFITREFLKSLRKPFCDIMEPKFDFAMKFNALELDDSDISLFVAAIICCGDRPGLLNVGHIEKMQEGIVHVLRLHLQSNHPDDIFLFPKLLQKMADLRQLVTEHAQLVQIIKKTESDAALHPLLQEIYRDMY

This test addresses Peroxisome proliferator-activated receptor alpha (Homo sapiens) (UniProt Q07869). As to the kind of experiment: qHTS assay for small molecule agonists of the peroxisome proliferator-activated receptor alpha (PPARalpha) signaling pathway (AID 651778). Further: % of control where 0% means no effect. To be noted: PathHunter PPARalpha complementation, chemiluminescence, 6 h; max response: stronger effect = higher value. The text has this: National Center for Advancing Translational Sciences [NCATS]
NIH Chemical Genomics Center [NCGC]
U.S. Environmental Protection Agency [EPA]
National Institutes of Environmental Health Sciences [NIEHS]
National Toxicology Program [NTP]
The Peroxisome proliferator-activated receptors (PPARs) are lipid-activated transcription factors of the nuclear receptor superfamily with three distinct subtypes (alpha, garmma and beta/delta). All these subtypes heterodimerize with retinoid X receptor and have different physiological functions. PPARalpha is highly expressed in tissues with high rates of mitochondrial fatty acid oxidation, such as liver, heart, muscle, kidney and cells of the arterial wall. PPARalpha is a major regulator of lipid metabolism and energy homeostasis.
A cell based assay was used to identify activators of PPARalpha. The assay detects binding of a ligand to PPARalpha leading to its activation, translocation and complementation thus forming a functional enzyme capable of hydrolyzing the substrate molecule and generating chemiluminescent signal.
2,000 cells in 6 uL/well were dispensed into white wall/solid bottom 1536-well plates using a Multidrop Combi (Thermo Scientific) dispenser. After incubation 37 C and 5% CO2 overnight, 23 nL compound or DMSO only were transferred by a pin tool. The plates were incubated for 6 hr at 37 C and 5% CO2. 3 ul PathHunter detection reagent (Discoverx) was then added to each well and following 60 min incubation at room temperature, chemiluminescence was quantified on a ViewLux CCD-based plate reader.
In general terms: qHTS replaces the single test concentration by a dilution series.
For the molecule `CCCCCCCCCCCCCCCC`, the max response is 0.236% (inactive).
With `Cn1c(=O)[nH]c(=O)n(C2CCC(O)CC2)c1=O` (stereo not given) the figure was -2.74% (inactive).
With `CCCCCCCCCCCCCCC` the figure was -1.61% (inactive); with `O=C(O)C1(C(=O)Nc2ccc(Cl)cc2Cl)CC1`, 0.116% (inactive).
As for `CCOCCOCCOCCO`, the max response was -1.08% (inactive).
For `CCCCCCCCCC(C)=O` the value was 0.198% (inactive); for `CCCCNS(=O)(=O)c1ccccc1`, 0.574% (inactive).
For `CCCOC(=O)c1ccc(C(=O)OCCC)nc1` the value was -0.236% (inactive); for `CC(C)C(=O)OC(=O)C(C)C`, -0.54% (inactive).
With `COc1ccccc1NC(=O)CC(C)=O` the figure was 0.153% (inactive).
`CCCCCCc1ccc(N)cc1`: the max response was 0.597% (inactive).
As for `C=CCCCCCCCCC=O`, the max response is -1.39% (inactive).
Consider `Nc1cc(Cl)nc(C(=O)O)c1Cl`, for which the max response was -2.9% (inactive).
With `C=CC(=O)OCC[N+](C)(C)C` the figure was -0.129% (inactive); with `CC[C@H](C)C1O[C@]2(C=C[C@@H]1C)C[C@@H]1C[C@@H](C/C=C(\C)[C@@H](O[C@H]3C[C@H](OC)[C@@H](O[C@H]4C[C@H](OC)[C@H](NC(C)=O)[C@H](C)O4)[C@H](C)O3)[C@@H](C)/C=C/C=C3\CO[C@@H]4[C@H](O)C(C)=C[C@@H](C(=O)O1)[C@]34O)O2` (stereo not given in full), 6.61% (inactive); with `CC1(C)[C@@H](C=C(Cl)Cl)[C@@H]1C(=O)OCc1cccc(Oc2ccccc2)c1`, -0.645% (inactive).
For `FC(F)(F)c1ccc(Cl)c(Cl)c1` the value was 0.167% (inactive); for `CC(C)CCCCOC(=O)c1ccccc1C(=O)OCCCCC(C)C`, 2.93% (inactive); for `CCNc1nc(NC(C)CC)nc(OC)n1` (stereo not given), 5.06% (inactive).
For `O=[N+]([O-])c1ccc(O)cc1C(F)(F)F` the value was -8.59% (inactive); for `CCCCCCCCCCCCCCCCN(C)C`, -0.399% (inactive).
`S=C([S-])NCCNC(=S)[S-].[Mn+2]`: the max response is -2% (inactive) and -3.91% (inactive).
As to `C[Si](Cl)(Cl)c1ccccc1`, the max response was -2.64% (inactive).
With `CCc1cccc(C)c1N(C(=O)CS(=O)(=O)O)[C@@H](C)COC` the figure was -2.29% (inactive); with `N#CSCSc1nc2ccccc2s1`, -9.14% (inactive); with `CC(C)Cc1c(C(=O)O)c(C(F)F)nc(C(F)(F)F)c1C1=NCCS1`, -0.845% (inactive).
In the case of `CC(C)(N=C=O)c1cccc(C(C)(C)N=C=O)c1`, the max response was -1.39% (inactive).
Turning to `O=C(O)CCCCCCCCCCC(=O)O`, the max response was -1.09% (inactive).
Consider `CCCCOC(=O)/C=C\C(=O)OCCCC`, for which the max response is -0.617% (inactive).
`CC(C)(C)c1cc(C(C)(C)C)c(O)c(C(C)(C)C)c1`: the max response is 7.66% (inactive).
Consider `CCC(C)(C)C1CCC(O)CC1` (stereo not given), for which the max response was -0.406% (inactive).
Consider `Cn1c(=O)[nH]c(=O)n(C2CCCCC2)c1=O`, for which the max response is -0.628% (inactive).
With `O=C(O)c1cccc(C(=O)O)c1` the figure was -0.8% (inactive).
For `O=C(O)c1ccc(C(=O)O)c(C(=O)O)c1`, the max response was -1.17% (inactive).
In the case of `C=CCCCCCCCCCC`, the max response is -0.224% (inactive).
In the case of `CC(C)CCCCCOC(=O)CS`, the max response was 0.461% (inactive).
In the case of `CNc1nc(=O)n(C2CCC(O)CC2)c(=O)n1C` (stereo not given), the max response was -1.33% (inactive).
`C=C(C)C(=O)OCCC[Si](Cl)(Cl)Cl`: the max response is 0.0328% (inactive).
For `CCCCCCCCCCCCN` the value was -0.939% (inactive).
For `CC(=O)CC(=O)Nc1ccc(C)cc1C` the value was -1.32% (inactive).
